About 79,000 compounds went through this panel and 15% of them were active in at least one assay; those are over-represented in the sample as a whole. Unmarked numbers belong to inactive results. Active and inactive are the calls of the source. Rule as the data show it: active = growth inhibition above about 70%; inactive = the rest.
Experiment: NCI Yeast Anticancer Drug Screen. Data for the bub3 strain (AID 167)
Conditions: S. cerevisiae bub3 mutant strain, at 50.0 µM (retest, dose inferred, filed as 5.0), hits give high values
Outline: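 Inhibition values come from growth of compound-treated mutant yeast normalised to vehicle-treated controls.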
With `Cc1cc(NCCCCCCCNc2cc(C)nc3cc(N)ccc23)c2ccc(N)cc2n1` the growth inhibition was 82% (active). For `C[C@]12CC[C@H]3[C@@H](CCC4=CC(=O)CC[C@@]43C)[C@@H]1CC[C@@H]2C(=O)C=O`, the growth inhibition was 17%. With `COc1cc2c[n+](C)c3c4cc(OC)c(OCc5ccccc5)cc4c(OCc4ccccc4)cc3c2cc1OC` the growth inhibition was 95% (active). Work on `Nc1ncnc2c1c(-c1ccc(Cl)cc1)cn2-c1ccccc1` yielded a growth inhibition of 65%. Work on `Cc1c[nH]c2nc(C)n(-c3ccccc3)c(=N)c12` yielded a growth inhibition of -3%. With `COc1ccc(Cc2ccc3c(C)cc(Cl)nc3c2)cc1` the growth inhibition was 78% (active). With `COC(=O)c1ccc(NCc2c(O)ccc(O)c2Br)cc1Cl` the growth inhibition was 99% (active). In the case of `CC1=CC(=O)c2c(O)c3c(c(O)c2C1=O)C1C(O)C(C3=O)C23C(=O)c4c(O)c(C)cc(O)c4C(O)=C2C(=O)CC(O)C13` (stereo not drawn), the growth inhibition is reported as 97% (active). For `CC(C)(O)[C@H](CCO)O[Si](c1ccccc1)(c1ccccc1)C(C)(C)C`, the growth inhibition was 98% (active). `COC(=O)/C(C#N)=C(/SC)N(C)C` gave a growth inhibition of 7%. Compound `N#CC(C(=O)CCCC(=O)Nc1ccc(Cl)cc1)c1ccccc1Cl` (stereo not drawn) has a growth inhibition of 30%. In the case of `FC(F)(F)c1cccc(Nc2ccc3cnc4ccccc4c3c2)c1`, the growth inhibition is reported as 95% (active). With `CN1C(/C=C/c2ccc(O)c3ncccc23)CCC2CCCC(O)C21` (stereo not drawn) the growth inhibition was 96% (active). In the case of `N#CC1(C#N)C(C#N)(C#N)C12CCCC2`, the growth inhibition is reported as 81% (active). For `O=C1C(Cl)=C(Cl)C(=O)C2=C1CC(Cl)C(Cl)C2` (stereo not drawn), the growth inhibition was 98% (active). In the case of `N#CC(/C=C/c1ccccc1)(NO)Nc1cccc(Cl)c1` (stereo not drawn), the growth inhibition is reported as 99% (active). In the case of `O=C(O)c1ccccc1C(c1ccccc1)c1ccccc1`, the growth inhibition is reported as 79% (active). In the case of `OCC1(c2ccccc2)OC1c1ccccc1` (stereo not drawn), the growth inhibition is reported as -51%. In the case of `COc1ccc(NS(=O)(=O)c2ccc(F)cc2)cc1`, the growth inhibition is reported as -21%. `CCn1c2nc(=O)n(C)c(=O)c-2[n+]([O-])c2cc(C)ccc21` showed a growth inhibition of 13%. With `O=[N+]([O-])C(=C(Nc1ccccc1)Nc1ccccc1)C(Cl)=C(Cl)Cl` the growth inhibition was 100% (active). With `CCC/C(=N\NC(=S)N(C)C)c1ccccn1` the growth inhibition was 98% (active). In the case of `O=C(CSc1cc[o+]cc1)c1cccc([N+](=O)[O-])c1`, the growth inhibition is reported as 92% (active). For `CC12CCC(c3sc(N)c(C#N)c31)C2(C)C` (stereo not drawn), the growth inhibition was -20%. In the case of `N#CC(C#N)=C(C1CC1)C1CC1`, the growth inhibition is reported as 93% (active). With `Cc1c(N=Nc2cccc(F)c2)c(-c2ccccc2)nn1C(N)=S` the growth inhibition was 97% (active). With `CN1COc2c(Cl)cc(Cl)cc2C1` the growth inhibition was 75% (active). Work on `O=C1CCCCO1` yielded a growth inhibition of -3%. In the case of `Nc1cc2c(cc1/C=C(\C(=O)O)c1ccccc1)OCO2`, the growth inhibition is reported as 2%. `Cc1cc2c(cc1C)C(=O)OC2=O` gave a growth inhibition of 5%. With `C(/Cc1ccc2c(c1)OCO2)=N\NC1=NCCCCN1` the growth inhibition was -20%. With `CCCCCCCCN(CCCCCCCC)CC(O)c1cc(-c2ccc(OC)cc2)nc2cc(Cl)ccc12` (stereo not drawn) the growth inhibition was 85% (active). For `Cc1cc(C(=O)CBr)c(CN2C(=O)c3ccccc3C2=O)c(=O)n1C`, the growth inhibition was 98% (active). In the case of `O=C(O)c1ccccc1-c1c2ccc(=O)c(Br)c-2oc2c(Br)c(O)ccc12`, the growth inhibition is reported as 96% (active). `O=C(Nc1cccc(NC(=O)c2cc(=O)c3ccccc3o2)n1)c1cc(=O)c2ccccc2o1` gave a growth inhibition of 15%. For `COC(=O)c1nc(=S)[nH]c(C(=O)OC)c1C(=O)c1ccc([N+](=O)[O-])cc1`, the growth inhibition was 93% (active). With `COC1/C=C\C=C(/C)C(=O)Nc2cc3nc4cc(Br)ccc4oc-3c(c2=O)CC(C)CC(OC)C(O)C(C)/C=C(\C)C1OC(N)=O` (stereo not drawn) the growth inhibition was 96% (active). With `NC(=S)C(=S)N/C=C(/c1ccc(Cl)cc1)S(=O)(=O)Cc1ccc(Cl)cc1` the growth inhibition was 98% (active). With `O=C(Cc1ccccc1)c1ccccc1C(=O)NNc1ccccc1` the growth inhibition was 96% (active).

Same assay, conditions: S. cerevisiae bub3 mutant strain, at 50.0 µM, hits give high values
With `Cc1cc(NCCCCCCCNc2cc(C)nc3cc(N)ccc23)c2ccc(N)cc2n1` the growth inhibition was 87% (active). `C[C@]12CC[C@H]3[C@@H](CCC4=CC(=O)CC[C@@]43C)[C@@H]1CC[C@@H]2C(=O)C=O` gave a growth inhibition of 41.2%. In the case of `COc1cc2c[n+](C)c3c4cc(OC)c(OCc5ccccc5)cc4c(OCc4ccccc4)cc3c2cc1OC`, the growth inhibition is reported as 93.5% (active). With `Nc1ncnc2c1c(-c1ccc(Cl)cc1)cn2-c1ccccc1` the growth inhibition was 48.7%. Work on `Cc1c[nH]c2nc(C)n(-c3ccccc3)c(=N)c12` yielded a growth inhibition of -6.85%. In the case of `COc1ccc(Cc2ccc3c(C)cc(Cl)nc3c2)cc1`, the growth inhibition is reported as 89% (active). In the case of `COC(=O)c1ccc(NCc2c(O)ccc(O)c2Br)cc1Cl`, the growth inhibition is reported as 91.8% (active). For `CC1=CC(=O)c2c(O)c3c(c(O)c2C1=O)C1C(O)C(C3=O)C23C(=O)c4c(O)c(C)cc(O)c4C(O)=C2C(=O)CC(O)C13` (stereo not drawn), the growth inhibition was 91.1% (active). For `CC(C)(O)[C@H](CCO)O[Si](c1ccccc1)(c1ccccc1)C(C)(C)C`, the growth inhibition was 98.5% (active). `COC(=O)/C(C#N)=C(/SC)N(C)C` showed a growth inhibition of 2.55%. In the case of `N#CC(C(=O)CCCC(=O)Nc1ccc(Cl)cc1)c1ccccc1Cl` (stereo not drawn), the growth inhibition is reported as 99% (active). For `FC(F)(F)c1cccc(Nc2ccc3cnc4ccccc4c3c2)c1`, the growth inhibition was 95.2% (active). In the case of `CN1C(/C=C/c2ccc(O)c3ncccc23)CCC2CCCC(O)C21` (stereo not drawn), the growth inhibition is reported as 92.8% (active). Work on `N#CC1(C#N)C(C#N)(C#N)C12CCCC2` yielded a growth inhibition of 12.4%. In the case of `O=C1C(Cl)=C(Cl)C(=O)C2=C1CC(Cl)C(Cl)C2` (stereo not drawn), the growth inhibition is reported as 99.3% (active). In the case of `N#CC(/C=C/c1ccccc1)(NO)Nc1cccc(Cl)c1` (stereo not drawn), the growth inhibition is reported as 99.5% (active). For `O=C(O)c1ccccc1C(c1ccccc1)c1ccccc1`, the growth inhibition was 75.3% (active). For `OCC1(c2ccccc2)OC1c1ccccc1` (stereo not drawn), the growth inhibition was 74.8% (active). With `COc1ccc(NS(=O)(=O)c2ccc(F)cc2)cc1` the growth inhibition was 97.2% (active). Compound `CCn1c2nc(=O)n(C)c(=O)c-2[n+]([O-])c2cc(C)ccc21` has a growth inhibition of 14.9%. For `O=[N+]([O-])C(=C(Nc1ccccc1)Nc1ccccc1)C(Cl)=C(Cl)Cl`, the growth inhibition was 91.5% (active). With `CCC/C(=N\NC(=S)N(C)C)c1ccccn1` the growth inhibition was 99.5% (active). With `O=C(CSc1cc[o+]cc1)c1cccc([N+](=O)[O-])c1` the growth inhibition was 97.1% (active). `CC12CCC(c3sc(N)c(C#N)c31)C2(C)C` (stereo not drawn) gave a growth inhibition of 31.7%. In the case of `N#CC(C#N)=C(C1CC1)C1CC1`, the growth inhibition is reported as 11.8%. With `Cc1c(N=Nc2cccc(F)c2)c(-c2ccccc2)nn1C(N)=S` the growth inhibition was 99.5% (active). Work on `CN1COc2c(Cl)cc(Cl)cc2C1` yielded a growth inhibition of 45.5%. For `O=C1CCCCO1`, the growth inhibition was -43.3%. `Nc1cc2c(cc1/C=C(\C(=O)O)c1ccccc1)OCO2` gave a growth inhibition of -5.95%. With `Cc1cc2c(cc1C)C(=O)OC2=O` the growth inhibition was 83.5% (active). `C(/Cc1ccc2c(c1)OCO2)=N\NC1=NCCCCN1` gave a growth inhibition of 3.2%. In the case of `CCCCCCCCN(CCCCCCCC)CC(O)c1cc(-c2ccc(OC)cc2)nc2cc(Cl)ccc12` (stereo not drawn), the growth inhibition is reported as 75.7% (active). Work on `Cc1cc(C(=O)CBr)c(CN2C(=O)c3ccccc3C2=O)c(=O)n1C` yielded a growth inhibition of 31.2%. With `O=C(O)c1ccccc1-c1c2ccc(=O)c(Br)c-2oc2c(Br)c(O)ccc12` the growth inhibition was 96.4% (active). `O=C(Nc1cccc(NC(=O)c2cc(=O)c3ccccc3o2)n1)c1cc(=O)c2ccccc2o1` gave a growth inhibition of 58.5%. `COC(=O)c1nc(=S)[nH]c(C(=O)OC)c1C(=O)c1ccc([N+](=O)[O-])cc1` gave a growth inhibition of 61.1%. For `COC1/C=C\C=C(/C)C(=O)Nc2cc3nc4cc(Br)ccc4oc-3c(c2=O)CC(C)CC(OC)C(O)C(C)/C=C(\C)C1OC(N)=O` (stereo not drawn), the growth inhibition was 91.8% (active). For `NC(=S)C(=S)N/C=C(/c1ccc(Cl)cc1)S(=O)(=O)Cc1ccc(Cl)cc1`, the growth inhibition was 96.7% (active). With `O=C(Cc1ccccc1)c1ccccc1C(=O)NNc1ccccc1` the growth inhibition was 26.2%.

Reference: PubChem BioAssay (NCI)
